Reference: PubChem BioAssay (NCATS)
Inconclusive results are not listed. Entries that show only a call come without a potency. The source made the active and inactive calls. Calls come from the whole dose curve; as a rule, active = well fitted inhibition curve with a large enough effect; inconclusive = small, poorly fitted or top-dose-only effect; inactive = no such curve, though single readings can be large or run the other way.

Test: Primary qHTS for small molecule stabilizers of the endoplasmic reticulum resident proteome: Secreted ER Calcium Modulated Protein (SERCaMP) assay (AID 1508630)
Conditions: SH-SY5Y GLuc-SERCaMP (Gaussia luciferase released on ER calcium loss) secretion, thapsigargin, luminescence; series mostly up to 38.4 µM
Summary of the method: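 The SH-SY5Y reporter protocol was run at 3 concentrations up to 38.3 uM (primary) or 11 concentrations (follow-up): 16 h compound, 100 nM thapsigargin for 4 h, then extracellular luciferase luminescence.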

Structure (SMILES)	Potency
NC(=O)c1ncn([C@@H]2O[C@H](CO)[C@@H](O)[C@@H]2O)n1	inactive
CCCCCOC(=O)Nc1nc(=O)n([C@@H]2O[C@H](C)[C@@H](O)C2O)cc1F (stereo partly specified)	inactive
CC(=O)O[C@]1(C(C)=O)CC[C@H]2[C@@H]3C=C(Cl)C4=CC(=O)[C@@H]5C[C@H]5[C@]4(C)[C@@H]3CC[C@@]21C	inactive
CO[C@H]1/C=C\O[C@@]2(C)Oc3c(C)c(O)c4c(O)c(c(C=NN5CCN(C6CCCC6)CC5)c(O)c4c3C2=O)NC(=O)C(C)=CC=C[C@H](C)[C@H](O)[C@@H](C)[C@@H](O)[C@@H](C)[C@H](OC(C)=O)[C@H]1C	inactive
O=C(NC[C@H](O)CO)c1ccncc1Nc1ccc(I)cc1F	inactive
CN1CC(=O)N2C(Cc3c([nH]c4ccccc34)[C@H]2c2ccc3c(c2)OCO3)C1=O (stereo partly specified)	inactive
COc1c(C)c2c(c(O)c1CC=C(C)CCC(=O)O)C(=O)OC2	inactive
O[C@@H](COc1cccc2ncccc12)CN1CCN(C2c3ccccc3[C@@H]3[C@H](c4ccccc42)C3(F)F)CC1 (stereo partly specified)	inactive
CCCCN(CCCC)CC(O)c1cc(Cl)cc2c1-c1ccc(Cl)cc1C2=Cc1ccc(Cl)cc1 (stereo unspecified)	inactive
C[C@H]1O[C@@H](n2cc(F)c(=O)[nH]c2=O)[C@H](O)[C@H]1O	inactive
C[C@@H]1[C@H](O)[C@@H](C)C=CC=CC=CC=CC=CC=CC=C[C@H](O[C@@H]2O[C@H](C)[C@H](O)[C@H](N)[C@@H]2O)C[C@@H]2O[C@](O)(C[C@@H](O)C[C@@H](O)[C@H](O)CC[C@@H](O)C[C@@H](O)CC(=O)O[C@H]1C)C[C@H](O)[C@@H]2C(=O)O	inactive
